Test results as given in paper PMC4336329 (PLoS ONE, 2015).
The whole screen tested about 310,000 compounds, of which about 14,000 (4.5%) showed an effect of 50% or more. Effects have a minus sign here. What follows is part of a selection rich in strong results, with near analogues and random picks from the rest.

The compounds below were run against human ether-à-go-go-related gene (hERG) potassium channel (human, UniProt Q12809) (assay: primary screen, population patch clamp on CHO cells stably expressing hERG; higher = less effect of the substance).
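Note: peak tail current of the secondary pulse compared with the same well before compound.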

human ether-à-go-go-related gene (hERG) potassium channel, sequence (Q12809 whole entry, looked up): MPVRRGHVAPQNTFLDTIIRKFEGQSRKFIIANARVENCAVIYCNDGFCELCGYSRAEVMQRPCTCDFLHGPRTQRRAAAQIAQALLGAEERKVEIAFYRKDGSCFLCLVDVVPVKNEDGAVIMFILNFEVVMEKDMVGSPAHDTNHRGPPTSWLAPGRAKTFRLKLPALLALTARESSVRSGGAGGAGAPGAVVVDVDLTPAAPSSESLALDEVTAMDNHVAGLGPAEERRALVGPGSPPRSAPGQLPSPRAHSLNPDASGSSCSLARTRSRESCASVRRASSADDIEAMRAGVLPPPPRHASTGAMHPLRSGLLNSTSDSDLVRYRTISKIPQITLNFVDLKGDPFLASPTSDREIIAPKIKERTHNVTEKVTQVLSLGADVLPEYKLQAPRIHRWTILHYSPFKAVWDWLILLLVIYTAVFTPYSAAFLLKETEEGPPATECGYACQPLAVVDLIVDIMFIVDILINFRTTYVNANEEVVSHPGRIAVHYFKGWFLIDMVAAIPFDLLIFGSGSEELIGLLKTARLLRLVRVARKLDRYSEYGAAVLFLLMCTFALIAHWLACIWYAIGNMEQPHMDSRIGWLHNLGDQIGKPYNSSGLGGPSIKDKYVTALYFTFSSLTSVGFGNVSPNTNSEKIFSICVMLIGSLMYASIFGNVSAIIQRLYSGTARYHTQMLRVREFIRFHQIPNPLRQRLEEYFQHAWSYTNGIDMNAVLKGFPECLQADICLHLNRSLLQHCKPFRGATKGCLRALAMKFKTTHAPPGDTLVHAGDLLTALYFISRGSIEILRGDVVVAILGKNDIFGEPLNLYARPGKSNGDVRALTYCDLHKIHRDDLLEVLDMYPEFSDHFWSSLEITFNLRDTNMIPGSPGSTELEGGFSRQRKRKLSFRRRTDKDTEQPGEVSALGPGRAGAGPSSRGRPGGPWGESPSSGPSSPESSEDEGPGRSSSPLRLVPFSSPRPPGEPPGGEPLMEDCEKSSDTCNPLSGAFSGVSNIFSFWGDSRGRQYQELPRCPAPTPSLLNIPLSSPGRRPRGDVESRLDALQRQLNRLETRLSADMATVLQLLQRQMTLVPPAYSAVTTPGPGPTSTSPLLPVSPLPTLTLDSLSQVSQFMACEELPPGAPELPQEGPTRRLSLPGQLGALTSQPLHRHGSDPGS

Point of comparison: Cc1nc(Nc2ccc3c(c2)OCCO3)c2oc3ccccc3c2n1, “hERG current change (%, negative = inhibition) at 10uM” value -5.62%. Against it:
- O=C(CCC1CCCC1)NCc1cccs1 — higher, 13.9%
- CCC(Oc1ccccc1)C(=O)NCCOC (centres unmarked) — lower, -8.48%
- CC(NC(=O)c1cccc(Br)c1)c1ccccc1 (centres unmarked) — higher, -2.43%
- NC12CC3CC(C1)CC(CC(=O)O)(C3)C2 — higher, 10.8%
- CC(=O)c1ccc(NC(=O)CSc2nnc(-c3ccco3)o2)cc1 — lower, -73.9%
- O=C(CSc1nnc(-c2ccco2)c(-c2ccco2)n1)Nc1ccccc1 — lower, -75.2%
- O=C(CSc1n[nH]c(-c2ccco2)n1)Nc1ccccc1 — lower, -20.4%
- COc1cccc(NC(=O)CSc2ccc(-c3ccco3)nn2)c1 — lower, -48.1%
- CCN(CC)C(=O)CSc1nnc(-c2ccccc2)c(-c2ccccc2)n1 — lower, -20.4%
- Cc1ccc(-c2nnc(SCC(N)=O)nc2-c2ccc(C)cc2)cc1 — lower, -24.2%
- COc1cccc(NC(=O)CSc2nnc(-c3ccco3)c(-c3ccco3)n2)c1 — lower, -59.6%
- CC(=O)Nc1ccc(NC(=O)CSc2nnc(-c3ccco3)o2)cc1 — higher, 7.81%
- Cc1ccc(NC(=O)CSc2nnc(-c3ccco3)o2)cc1 — higher, 2.91%
- Cc1ccc(-c2nnc(SCC(=O)N(C)C)nc2-c2ccc(C)cc2)cc1 — lower, -67.9%
- COc1ccc(NC(=O)CSc2nnc(-c3ccco3)c(-c3ccco3)n2)cc1OC — lower, -29.4%
- O=C(CSc1nnc(-c2ccco2)c(-c2ccco2)n1)c1ccccc1 — higher, 4.5%
- COc1ccc2cc(C(=O)C3CCCN(C(=O)c4sc(C)nc4C)C3)ccc2c1 (centres unmarked) — lower, -22.8%
- Cc1ccc(S(=O)(=O)N2CCN(C(=O)CCn3nc(C)c(C)c3C)CC2)cc1 — higher, 11.1%
- Oc1cccc(-c2nc3c4c(ncn3n2)-c2ccccc2CC42CCCC2)c1 — lower, -7.64%
- COc1ccc(CCn2nnnc2C(c2ccc(Cl)cc2)N2CCN(C)CC2)cc1OC.Cl (centres unmarked) — lower, -11.6%
- CC(=O)Nc1ccccc1OC(=O)N(C)C — higher, 2.41%
- COc1c(Cl)cc(Cl)cc1C(=O)Nc1ccc(NC(=O)c2cccs2)cc1 — higher, 13.2%
- COc1ccc(C2(CNC(=O)c3cccc([N+](=O)[O-])c3)CCOCC2)cc1 — higher, 0.0345%
- CN(C)c1ccc(NC(=O)CSc2nnc(-c3ccco3)c(-c3ccco3)n2)cc1 — higher, 6.58%
- CC(=O)c1ccc(NC(=O)CSc2nnc(-c3ccco3)c(-c3ccco3)n2)cc1 — lower, -33%
- Cc1ccc(NC(=O)CSc2nnc(-c3ccco3)c(-c3ccco3)n2)cc1 — lower, -64.9%
- CCOc1ccc(NC(=S)N2CCC(c3ccc(C)cc3)C2)cc1 (centres unmarked) — lower, -6.63%
- CSc1cccc(NC(=S)N(CCCN2CCCC2)Cc2cccn2Cc2ccc(Cl)cc2)c1 — lower, -28.1%
- CSc1cccc(NC(=S)N(CCCN2CCCC(C)C2)Cc2cccs2)c1 (centres unmarked) — lower, -75.6%
- CSc1cccc(NC(=S)N(CCCN2CCC(C)CC2)Cc2cccs2)c1 — lower, -72.9%
- CSc1cccc(NC(=S)N(CCCN2CCCC2)Cc2cccs2)c1 — lower, -63.7%
- Cc1cccc(C)c1NC(=S)N(CCCN1CCN(C)CC1)Cc1cccs1 — lower, -47.8%
- Cc1ccc(/C=N/NC(=O)c2cc3c(ccc4ccccc43)o2)cc1[N+](=O)[O-] — higher, 3.49%
- Cc1cc(C)n(C(=O)COc2c(C)cccc2C)n1 — higher, 11%
- COc1cc(C(=O)N2CCN(C3CCC(C)CC3)CC2)cc(OC)c1OC.O=C(O)C(=O)O (centres unmarked) — higher, 8.29%
- CCCCN(C)Cc1c(C(=O)N2CCc3ccccc3C2)nc2ccc(Cl)cn12 — lower, -50.1%
- Cc1cnc(CN(C)Cc2c(C(=O)N3CCc4ccccc4C3)nc3ccc(Cl)cn23)[nH]1 — lower, -62.6%
- CN(Cc1cccnc1)Cc1c(C(=O)N2CCc3ccccc3C2)nc2ccc(Cl)cn12 — lower, -20.1%
- CN(Cc1c(C(=O)N2CCc3ccccc3C2)nc2ccc(Cl)cn12)C(C1CC1)C1CC1 — lower, -45.9%
- Cc1cnc(CN(C)Cc2c(C(=O)N3CCCCCCC3)nc3ccc(Cl)cn23)[nH]1 — lower, -29%
- CN(Cc1cnccn1)Cc1c(C(=O)N2CCc3ccccc3C2)nc2ccc(Cl)cn12 — lower, -23.4%
- CC(C)CN(C)Cc1c(C(=O)N2CCc3ccccc3C2)nc2ccc(Cl)cn12 — lower, -53.2%
- CN1CCN(Cc2c(C(=O)N3CCc4ccccc4C3)nc3ccc(Cl)cn23)CC1 — lower, -51.8%
- CC1CCN(Cc2c(C(=O)N3CCc4ccccc4C3)nc3ccc(Cl)cn23)CC1 — lower, -31.7%
- CCN(CC)Cc1c(C(=O)N2CCc3ccccc3C2)nc2ccc(Cl)cn12 — lower, -13.1%
- CCN(C)Cc1c(C(=O)N2CCc3ccccc3C2)nc2ccc(Cl)cn12 — lower, -31.1%
- O=C(c1nc2ccc(Cl)cn2c1CN1CCCC1)N1CCc2ccccc2C1 — lower, -10.6%
- COC(=O)c1cc2c(C)nn(-c3ccccc3)c2s1 — higher, 2.91%
- CC(=O)c1cccc(NC(=O)COC(=O)c2ccccn2)c1 — higher, 5.33%
- Cc1ccc(-c2nnc(-c3cc(C)on3)o2)cc1 — higher, 19.6%
- O=C(CNC(=O)c1ccc([N+](=O)[O-])cc1)c1ccccc1 — lower, -6.36%
- COc1cc(N(C)C)c([N+](=O)[O-])cc1C(=O)NC(C)CNc1ccc([N+](=O)[O-])cc1Cl (centres unmarked) — higher, -2.36%
- COC(=O)C1=CO[C@@H](C)[C@H]2CN3CC[C@]4(C(=O)Nc5ccccc54)[C@@H]3C[C@H]12 — higher, 15.5%
- Fc1ccccc1NC(=S)Nc1cccc2cnccc12 — higher, 46.8%
- O=C(CSc1ccc2nnc(-c3ccccn3)n2n1)Nc1cccc(F)c1 — lower, -40.6%
- Cc1cccc(CSc2ccc3nnc(-c4ccccn4)n3n2)c1 — lower, -75.7%
- Cc1cccc(CSc2nnc(-c3ccccn3)n2N)c1 — higher, 2.88%
- Fc1cccc(Cl)c1CSc1ccc2nnc(-c3ccccn3)n2n1 — lower, -13.5%
- Fc1cccc(CSc2ccc3nnc(-c4ccccn4)n3n2)c1 — lower, -77.9%
- COc1cccc(NC(=O)CSc2ccc3nnc(-c4ccccn4)n3n2)c1 — lower, -47.3%
- Cc1cn2nc(N)c3ccccc3c2n1 — lower, -9.19%
- CCOC(=O)c1cc(C(C)=O)c(=O)[nH]c1C — higher, 12%
- Cc1ccc(C(=O)N2CCCC(CCC(=O)N3CCN(c4ccccn4)CC3)C2)cc1 (centres unmarked) — lower, -9.9%
- O=C(CCC1CCCN(c2ncccn2)C1)N1CCN(c2ccccn2)CC1 (centres unmarked) — lower, -23%
- CCc1cc(C(=O)N2CCCC(CCC(=O)N3CCN(c4ccccn4)CC3)C2)no1 (centres unmarked) — lower, -17.4%
- Cc1ccc(C(=O)N2CCCC(CCC(=O)N3CCN(c4ccccn4)CC3)C2)cc1C (centres unmarked) — lower, -34.9%
- Cc1cccc(C(=O)N2CCCC(CCC(=O)N3CCN(c4ccccn4)CC3)C2)c1 (centres unmarked) — lower, -74.5%
- CCc1ccc(CN2CCCC(CCC(=O)N3CCN(c4ccccn4)CC3)C2)o1 (centres unmarked) — lower, -58.7%
- O=C(CN1C(=O)c2ccccc2S1(=O)=O)NCCSCc1c(F)cccc1Cl — lower, -29.7%
- CCOC(=O)CC(=O)CSc1nc(-c2ccccc2)cc(-c2ccccc2)c1C#N — higher, 10.1%
- Cn1c(=O)c(=O)n(C)c2cc(N3CCCC3)c(NS(=O)(=O)c3ccc(Cl)cc3)cc21 — lower, -44.3%
- Cn1c(=O)c(=O)n(C)c2cc(N3CCOCC3)c(NS(=O)(=O)c3ccc(Br)cc3)cc21 — lower, -27%
- CCc1ccc(S(=O)(=O)Nc2cc3c(cc2N2CCCCC2)n(C)c(=O)c(=O)n3C)cc1 — lower, -85.6%
- Cc1ccc(S(=O)(=O)Nc2cc3c(cc2N2CCOCC2)n(C)c(=O)c(=O)n3C)cc1 — lower, -9.6%
- Cn1c(=O)c(=O)n(C)c2cc(N3CCCCC3)c(NS(=O)(=O)c3ccc(Br)cc3)cc21 — lower, -65.1%
- CCc1ccc(S(=O)(=O)Nc2cc3c(cc2N2CCOCC2)n(C)c(=O)c(=O)n3C)cc1 — lower, -32.1%
- COc1ccc(OC)c(S(=O)(=O)Nc2ccc3c(c2)n(C)c(=O)n3C)c1 — higher, 1.61%
- Cn1c(=O)c(=O)n(C)c2cc(N3CCCC3)c(NS(=O)(=O)c3ccc(F)cc3)cc21 — lower, -16.2%
- COc1ccc(OC)c(NS(=O)(=O)c2cc(OC)ccc2OC)c1 — higher, -2.14%
- Cn1c(=O)c(=O)n(C)c2cc(N3CCCCC3)c(NS(=O)(=O)c3ccc([N+](=O)[O-])cc3)cc21 — lower, -50.6%
- Cn1c(=O)c(=O)n(C)c2cc(N3CCOCC3)c(NS(=O)(=O)c3ccc([N+](=O)[O-])cc3)cc21 — higher, 2.58%
- COc1ccc(OC)c(S(=O)(=O)Nc2cc3c(cc2N2CCCC2)n(C)c(=O)c(=O)n3C)c1 — lower, -50.7%
